Experimental data taken from PubChem BioAssay AID1712 (National Center for Advancing Translational Sciences (NCATS), 2009).
Inconclusive results are not listed. Activity calls are given as the source filed them. Calls follow the shape of the dose curve; as a rule, active = well fitted curve in the direction sought with a large enough effect; inconclusive = small, poorly fitted or top-dose-only effect, or effect the other way, or another doubt; inactive = no such curve, though single readings can be large or run the other way.

Molecular target: Amyloid-beta precursor protein (Homo sapiens) (UniProt P05067)
Sequence (P05067 whole entry, looked up, the tested form may be a part): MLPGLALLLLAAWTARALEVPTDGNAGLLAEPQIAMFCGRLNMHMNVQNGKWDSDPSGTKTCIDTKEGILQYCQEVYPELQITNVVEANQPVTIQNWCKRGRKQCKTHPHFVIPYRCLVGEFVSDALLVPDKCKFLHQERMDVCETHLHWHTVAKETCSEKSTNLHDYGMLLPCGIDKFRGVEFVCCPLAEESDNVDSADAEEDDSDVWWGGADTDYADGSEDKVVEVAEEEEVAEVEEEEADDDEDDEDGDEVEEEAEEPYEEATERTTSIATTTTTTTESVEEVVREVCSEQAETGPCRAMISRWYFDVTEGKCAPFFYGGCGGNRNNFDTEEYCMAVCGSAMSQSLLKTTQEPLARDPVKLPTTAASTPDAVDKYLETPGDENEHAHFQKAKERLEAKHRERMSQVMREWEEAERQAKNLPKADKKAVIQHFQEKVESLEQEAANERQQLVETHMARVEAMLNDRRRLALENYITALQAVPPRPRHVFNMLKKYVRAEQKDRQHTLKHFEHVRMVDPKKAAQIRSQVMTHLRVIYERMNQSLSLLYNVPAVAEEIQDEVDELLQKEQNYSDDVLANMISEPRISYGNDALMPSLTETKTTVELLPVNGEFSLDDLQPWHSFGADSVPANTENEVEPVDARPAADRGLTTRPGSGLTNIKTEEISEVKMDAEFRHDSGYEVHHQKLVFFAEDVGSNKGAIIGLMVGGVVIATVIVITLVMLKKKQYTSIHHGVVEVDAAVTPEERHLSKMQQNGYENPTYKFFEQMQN
Assay: Assay for Inhibitors of the fibrillization of the Beta-Amyloid Protein Fragment, A-beta 1-42
Conditions: A-beta 1-42 fibrillization, ThT fluorescence, 4 h; series mostly up to 80 µM; activity, positive = inhibition: at the top concentration
Text: NIH Molecular Libraries Probe Production Network [MLPCN] NIH Chemical Genomics Center [NCGC] MLPCN Grant: X01 MH083262-01 Assay Provider: Carlo Ballatore, University of Pennsylvania NCGC Assay Overview: The microtubule-associated protein tau is an abundant protein in the axons of neurons that stabilizes microtubules. With its ability to modulate microtubule dynamics, tau contributes directly or indirectly, to key structural and regulatory cellular functions. Particularly important is the influence tau exerts on axonal transport, which allows signaling molecules, trophic factors and other essential cellular constituents to travel along the axons. Under pathological conditions, tau becomes sequestered into insoluble aggregates called neurofibrillary tangles. This phenomenon is believed to have pathological consequences by promoting axonal transport deficits that ultimately lead to synaptic dysfunction and neuronal loss. Beta-amyloid protein undergoes a similar type of aggregation as tau and is implicated in the pathology of Alzheimer's disease. To examine the selectivity of tau fibrillization inhibitors, compounds were tested in an in vitro assay for fibrillization of the beta-amyloid fragment, A-beta 1-42. Crystal, A. S., Giasson, B. I., Crowe, A., Kung, M. P., Zhuang, Z. P., Trojanowski, J. Q., and Lee, V. M. Y. (2003) Journal of Neurochemistry 86, 1359-1368.
NCGC Assay Protocol Summary: Synthetic A-beta 1-42 aliquots were reconstituted to 2 mg/ml in DMSO and then diluted to 15 uM in 25 mM Tris, pH 7.0 buffer to which test compound was added at 50 uM final concentration, or at several concentrations ranging from 0.16-40 uM. The reaction mixtures were dispensed at 25 ul/well into a 384-well plate and then incubated at 37 C for 4 hrs. Upon completion of the reaction, 25 ul of 25 uM ThT was added to each well followed by ThT fluorescence readings as described above for K18PL.

activity, positive = inhibition, inactive:
CCOC(=O)c1nn(-c2ccc(C)c(C)c2)c(=O)c2c(N)scc12 -17.1%
COc1ccc(NC(=O)CSc2nnc(CCC(=O)Nc3ccc(C)c(Cl)c3)n2C)cc1 -21.2%
O=S(=O)(c1ccc2c(c1)OCCO2)N1CCN(c2nc(-c3ccccc3)nc3ccccc23)CC1 -8.26%
COc1ccc(-n2nc(C(=O)O)c3csc(N)c3c2=O)cc1 7.71%
CCOC(=O)c1nn(-c2ccccc2F)c(=O)c2c(N)scc12 5.98%
Nc1scc2c(CO)nn(-c3ccccc3)c(=O)c12 -12.8%
CCOC(=O)c1nn(-c2ccccc2)c(=O)c2c(N)scc12 2.97%
Nc1scc2c(C(=O)N3CCOCC3)nn(-c3ccccc3)c(=O)c12 5.25%
NC(=O)c1nn(-c2ccccc2)c(=O)c2c(N)scc12 -7.43%
Nc1nn(-c2ccccc2)c(=O)c2c(N)scc12 -16.8%
CCOC(=O)c1ccc(-n2nc(C(=O)OCC)c3csc(N)c3c2=O)cc1 -0.14%
Cc1ccc(S(=O)(=O)N2CCN(c3nc(-c4ccccc4)nc4ccccc34)CC2)cc1 -11.6%
CC(=O)Nc1sc(C)c2cnn(-c3ccccc3)c(=O)c12 27.7%
